Reference: the supplement of paper PMC12494721
Counter-ions that a name gives are not always drawn.

Tested on: Clostridium sporogenes DSM 1664
Assay: fold change of Tryptamine concentration vs plate DMSO controls (fold change (ratio)); higher = more amine produced, active = hit call of the paper (significant change in both replicates, either direction)
Conditions: incubation time: 27 h, anaerobic, 37 °C;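 for the amine columns active = adjusted P below 0.05 in both replicates with a change the same way and a mean fold change under 0.8 or over 1.25; inactive = the rest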
Summary of the method: (§1)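 Using LC–triple-quadrupole MS with dynamic MRM, amines were quantified against external calibration curves and corrected for drift within each batch. Samples were whole anaerobic mGAM cultures of four gut strains, grown 27 h at 37 °C from OD 0.1 before 1:1 dilution, extracted with cold acetonitrile/methanol containing 0.1% formic acid and centrifuged. Compounds were present at 20 µM final (sweeteners at 50 µM final). The numbers are fold changes versus plate DMSO controls, each the mean of 2 biological replicates.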

Fold change of Tryptamine concentration, inactive:
CO/N=C(\C(=O)N[C@@H]1C(=O)N2C(C(=O)OCOC(=O)C(C)(C)C)=C(/C=C\c3scnc3C)CS[C@H]12)c1csc(N)n1 [Cefditoren Pivoxil] (20 µM) 0.951
Nc1ncnc2c1ncn2[C@@H]1O[C@H](CO)[C@@H](O)[C@@H]1O [Vidarabine] (20 µM) 0.947
O=C(O)c1ccccc1Nc1cccc(C(F)(F)F)c1 [Flufenamic acid] (20 µM) 0.918
CCc1ccc(CCOc2ccc(CC3SC(=O)NC3=O)cc2)nc1 (stereo unspecified) [Pioglitazone] (20 µM) 0.918

Tested on: Ruminococcus gnavus DSM 108212
Assay: as above
Conditions: incubation time: 27 h, anaerobic, 37 °C
Summary of the method: as §1

Fold change of Tryptamine concentration, inactive:
CCCCCCCCCCCCCCCCCCCCCC(=O)Nc1ccn([C@@H]2O[C@H](CO)[C@@H](O)[C@@H]2O)c(=O)n1 [Enocitabine] (20 µM) 0.913
COCC1=C(C(=O)OC(C)OC(=O)OC(C)C)N2C(=O)[C@@H](NC(=O)/C(=N\OC)c3csc(N)n3)[C@H]2SC1 (stereo partly specified) [Cefpodoxime proxetil] (20 µM) 0.622
COc1cccc2c1C(=O)c1c(O)c3c(c(O)c1C2=O)C[C@@](O)(C(=O)CO)C[C@@H]3O[C@H]1C[C@H](N)[C@@H](O)[C@H](C)O1 [Epirubicin hydrochloride] (20 µM) 0.966
CN1CCCN(C(c2ccccc2)c2ccc(Cl)cc2)CC1 (stereo unspecified) [Homochlorcyclizine dihydrochloride] (20 µM) 0.918
COc1ccc(/C=C/C(=O)Nc2ccccc2C(=O)O)cc1OC [Tranilast] (20 µM) 1.01
CC(C)Nc1ncccn1 [Isaxonine] (20 µM) 0.919
CC(=O)N[C@@H](CS)C(=O)O [Acetylcysteine] (20 µM) 0.993
C=C1C[C@@]23CC[C@H]4[C@@](C)(CCC[C@@]4(C)C(=O)O[C@@H]4O[C@H](CO)[C@@H](O)[C@H](O)[C@H]4O)[C@@H]2CC[C@]1(O[C@@H]1O[C@H](CO)[C@@H](O)[C@H](O)[C@H]1O[C@@H]1O[C@H](CO)[C@@H](O)[C@H](O)[C@H]1O)C3 [Stevioside] (50 µM) 0.947
Nc1ccc(S(=O)(=O)Nc2nccs2)cc1 [Sulfathiazole] (20 µM) 1.03
CC(=O)OCC(=O)[C@@]1(O)CC[C@H]2[C@@H]3CCC4=CC(=O)C=C[C@]4(C)[C@@]3(F)[C@@H](O)C[C@@]21C [Isoflupredone acetate] (20 µM) 1.1
CC(=O)CCCCn1c(=O)c2c(ncn2C)n(C)c1=O [Pentoxifylline] (20 µM) 0.965
CCN(CC)CCOC(=O)C1(C2CCCCC2)CCCCC1 [Dicyclomine hydrochloride] (20 µM) 0.845
CC(=O)OCC(=O)[C@@]1(O)[C@H](C)C[C@H]2[C@@H]3CCC4=CC(=O)C=C[C@]4(C)[C@@]3(F)[C@@H](O)C[C@@]21C [Dexamethasone acetate] (20 µM) 1.01
Cc1nc2n(c(=O)c1CCN1CCC(c3noc4cc(F)ccc34)CC1)CCCC2O (stereo unspecified) [Paliperidone] (20 µM) 0.966
O=C(Nc1cccc2c(=O)cc(-c3nnn[nH]3)oc12)c1ccc(OCCCCc2ccccc2)cc1 [Pranlukast] (20 µM) 0.804
CCC(Cc1c(I)cc(I)c(N)c1I)C(=O)O (stereo unspecified) [Iopanoic acid] (20 µM) 0.879
C/C(=C\C(=O)OCCCCCCCCC(=O)O)C[C@@H]1OC[C@H](C[C@@H]2O[C@H]2[C@@H](C)[C@H](C)O)[C@@H](O)[C@H]1O [Mupirocin] (20 µM) 1.04
CC(Oc1c(Cl)cccc1Cl)C1=NCCN1 (stereo unspecified) [Lofexidine] (20 µM) 1.03
CCOc1ccc(NC(=O)CC(C)O)cc1 (stereo unspecified) [Bucetin] (20 µM) 0.95
CN(C)CCc1c[nH]c2ccc(Cn3cncn3)cc12 [Rizatriptan benzoate] (20 µM) 1.01
CC(C)OC(=O)C(C(=O)OC(C)C)=C1SC=CS1 [Malotilate] (20 µM) 0.956
CC1CS(=O)(=O)CCN1/N=C/c1ccc([N+](=O)[O-])o1 (stereo unspecified) [Nifurtimox] (20 µM) 0.971
